Source: PubChem BioAssay
ELG1 DNA repair: inhibitors of ELG1-dependent DNA repair in HEK293T cells; HEK293T ELG1-luciferase reporter, luminescence, 16 h; DNA damage induced by 5-fluorouridine; Potency, µM (titrated, usually from 46.1 µM), for inactives: at the top dose activity change, negative = inhibition, most hits filed as inhibitors; 330,000 tested, 2.3% active; AID 504467; further: potency means the concentration at half of the fitted maximal effect; nearly all actives have a fitted effect of over 55% in size
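Overnight (16 hr) co-exposure of 2,000 cells/well to 5-fluorouridine and compound at 37 °C preceded detection. Luciferase was quantified via ONE-Glo luminescence; loss of signal denotes inhibition.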
HT1080NT lethal: kills 2HG-producing HT-1080-NT fibrosarcoma cells. HT-1080-NT fibrosarcoma viability, CellTiter-Glo ATP luminescence, 48 h. Potency, µM (top dose mostly 46.1 µM), for the others: top-dose activity, negative = less viability, hits mostly cytotoxic. AID 686970. 360,000 tested, 1.6% active;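 further: NT is the 2HG producing partner of a matched IDH1 knockdown line; potency means the concentration at half of the fitted maximal effect; 0% = DMSO-treated cells and -100% = media-only wells without cells; nearly all actives have a fitted effect of over 55% in size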
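Read-out is CellTiter-Glo luminescence after 10 minutes at room temperature, following 48 hours' compound treatment of HT-1080-NT cells (750 cells/well, RPMI, 5% FBS, 37 degrees C).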
HT1080 IDH1KD tx: HT-1080 IDH1 knockdown cell toxicity (counter line); HT-1080 IDH1 knockdown viability, ATP luminescence, 48 h; Potency, µM (top dose mostly 46.1 µM), for inactives: top-dose activity, negative = toxicity, actives largely listed as cytotoxic; 360,000 tested, 2% active; AID 686971;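 further: potency means the concentration at half of the fitted maximal effect; 0% = DMSO wells and -100% = cell-free medium wells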
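Knockdown cells (IDH1KD HT-1080) received compounds 2 h after plating at 750 cells/well and were kept 48 h at 37 °C in 5% FBS RPMI. A CellTiter-Glo luminescence read gave % activity for curve fitting.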
TDP1 cell CPT: DT40-hTDP1 cell growth loss with CPT; chicken DT40 Tdp1-/-;hTDP1 cells + 20 nM CPT, ATP luminescence, 48 h; Potency, µM (top dose mostly 46.2 µM), without a hit: top-dose activity change, negative = growth inhibition, usual class: inhibitors; 420,000 tested, 12% active; AID 686979; further: potency means the concentration at half of the fitted maximal effect; nearly all actives have a fitted effect of over 55% in size
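Chicken DT40 Tdp1-/- cells complemented with human TDP1, 400 cells/well, exposed to compounds plus 20 nM camptothecin for at least 48 h at 37 C; viability read as ATP content by CellTiter-Glo luminescence.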
IL1B secr inh: inhibitors of inflammasome signaling (IL-1 beta secretion); activity change, % at 57.5 µM; THP-1 LPS/ATP IL-1B secretion, AlphaLISA, 16 h; hits give low values; 360,000 tested, 4.7% active; in the data active means activity change below about -50%; inconclusive means mostly about -30% to -49%
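THP-1 cells pretreated 1 hr with compounds (up to 57.5 uM final), then stimulated with LPS (250 ng/mL final) plus ATP (1.25 mM final); secreted IL-1B measured by AlphaLISA after 16 hr, decreased signal indicating inhibition.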
DT40 TDP1 no CPT: qHTS for Inhibitors of human tyrosyl-DNA phosphodiesterase 1 (TDP1): qHTS in cells in absence of CPT; AID 686978, 2013; Potency, µM (series often up to 46.2 µM), for the others: top-dose activity change, negative = growth inhibition, hits mostly inhibitors; 420,000 tested, 15% active; DT40 Tdp1-/- hTDP1 cells, no CPT, ATP luminescence, 48 h; further: potency means the concentration at half of the fitted maximal effect; nearly all actives have a fitted effect of over 55% in size
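A cellular qHTS used chicken DT40 cells lacking endogenous Tdp1 but carrying stably transfected human TDP1. Compounds were applied without camptothecin, and cell growth kinetics were judged by ATP-dependent luminescence after ≥48 hr.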
Numbers without * were called inactive; ? = inconclusive; · = no result shown; ! = not confirmed by another sample; [ ] = another dose, or the depositor's remark. Rows were chosen to be rich in hits. Some 19% of all compounds tested hit in one or more screens of this group. Unless noted, the call rests on the fitted dose curve; in most records, active means well fitted curve in the direction sought with a large enough effect; inconclusive means small, poorly fitted or top-dose-only effect, or another doubt; inactive means no such curve, though single readings can be large; an effect the other way counts as inactive or inconclusive. Unless noted, on the % scale 0 is the no-effect control and ±100 the full control effect.

SMILES	ELG1 DNA repair	HT1080NT lethal	HT1080 IDH1KD tx	TDP1 cell CPT	IL1B secr inh	DT40 TDP1 no CPT
Cc1cc2c(cc1C)/C(=N/NC(=O)c1ccccn1)CCC2	?	-16.5%	-18.4%	?	-7.4	23.1µM*
Cc1ccc(NC(=O)CSc2nnc(CNC(=O)c3ccco3)n2C)cc1C	5.9%	5.9%	2.6%	-11.3%	7.9	2.8%
CC(=O)N1c2ccc(S(=O)(=O)NCC3CCC(C(=O)Nc4cc(C)ccn4)CC3)cc2CC1C (configuration not stated)	-29.4%	?	?	18.4µM*	-78.5*	16.4µM*
Cc1cnc(CNc2cc(-c3ccccc3C(F)(F)F)ncn2)cn1	·	·	·	3.7%	·	3.7%
O=C(Cn1c(=O)n(-c2ccccc2)c(=O)c2ccc(C(=O)NCc3ccc4c(c3)OCO4)cc21)Nc1ccc(F)cc1	·	·	·	-22.8%	·	-27.4%
COc1cccc(/C=C2\SC(=S)N(CC3CCCO3)C2=O)c1 (configuration not stated)	?	1.6%	-20.0%	-2.8%	-70.7*	-6.8%
O=C(NCCc1ccccc1)c1cnc2sc(N3CCCCCC3)nn2c1=O	·	·	·	?	·	13µM*
CCOC(=O)C1=CCC(c2cccs2)N(S(=O)(=O)c2ccc(C)cc2)C1 (configuration not stated)	·	?	?	?	11.5	?
COc1ccc(N(CC(=O)Nc2ccccc2OC)S(=O)(=O)c2ccc(NC(C)=O)cc2)cc1	?	?	?	5.17µM*	25.8	5.17µM*
Cn1cnnc1SCCNS(=O)(=O)c1cccc([N+](=O)[O-])c1	11.9%	4.0%	7.1%	-8.4%	-1.8	-1.1%
Cc1ccc(Nc2nc3ccccc3c3nnc(C)n23)c(C)c1	·	·	·	11.6µM*	·	8.2µM*
O=C(c1ccccc1)c1c2c(cc3sc4ccccc4[n+]13)-c1cccc3cccc-2c13	18.4µM*	?	?	4.61µM*	-108.4*	2.31µM*
CC1CCCCC12NC(=O)N(CC(=O)c1ccc(Cl)s1)C2=O (configuration not stated)	2.8%	1.9%	-3.7%	?	-5.2	-3.4%
CC(C#N)Sc1ccc(S(=O)(=O)N2CCCC2)cn1 (configuration not stated)	9.8%	5.6%	14.1%	1.4%	-7.5	0.0%
Cc1cc(C=O)c(C)n1-c1ccc(N2CCCC2)c([N+](=O)[O-])c1	-30.0%	7.7%	-0.1%	?	-2.5	25.9µM*
O=C(O)COc1ccccc1/C=N/NC(=O)CSc1nnc(-c2ccc(Cl)cc2)n1C1CCCCC1	2.2%	-5.1%	-0.5%	-9.4%	-20.9	1.4%
CCOC(=O)c1ccc(OC(=O)c2cn(-c3ccc(C)cc3)c(=O)c3ccccc23)cc1	·	·	·	16.4µM*	·	?
O=C(Cn1ncc2c(=O)oc3ccccc3c21)Nc1cc(F)ccc1F	·	·	·	-0.1%	·	-15.4%
Cc1ccc(S(=O)(=O)N(C)c2ccc(C(=O)NCC(c3cccs3)N3CCOCC3)cc2)cc1 (configuration not stated)	-2.5%	-3.7%	-11.4%	20.6µM*	-6.5	?
CCOc1ccc(CN(C)CC(=O)NCc2ccccc2Cl)cc1	-2.9%	-17.2%	-6.1%	?	-5.4	?
Nc1ncc2c(n1)-c1ccoc1CC2	7.0%	5.2%	9.8%	1.0%	13.3	-22.3%
O=C(Oc1ccccc1Cl)c1cc(-c2ccc3c(c2)OCCO3)on1	·	·	·	-6.3%	·	6.1%
COc1cc(NC(=O)c2ccccc2)c(OC)cc1NC(=O)CSc1[nH]c(=O)cc(C)c1C#N	-11.5%	?	?	3.66µM*	34.6	2.31µM*
COc1ccccc1N1CCN(c2ccc3cc(S(=O)(=O)N4CCCCC4)ccc3n2)CC1	-15.6%	-17.7%	-18.7%	13µM*	30.4	7.31µM*
Cn1cccc1C(=O)N1CCC2(CC1)CN(C(=O)Nc1cccc(C#N)c1)C2	·	·	·	-6.4%	·	?
SMILES	ELG1 DNA repair	HT1080NT lethal	HT1080 IDH1KD tx	TDP1 cell CPT	IL1B secr inh	DT40 TDP1 no CPT
Cc1ccc(CCNC(=O)C23CN(Cc4ccccc4)CC2C(c2ccc([N+](=O)[O-])cc2)=NO3)cc1 (configuration not stated)	?	16.1%	-4.5%	20.6µM*	?	?
CCOCCn1c(CN2CCN(C)CC2)nc2c1c(=O)n(C)c(=O)n2C	8.0%	-2.3%	-1.4%	-6.3%	-21.4	2.1%
CC(C)c1ccc(S(=O)(=O)NCc2ccc3c(c2)CCN3C(=O)c2ccccc2)cc1	·	·	·	23.1µM*	·	14.6µM*
COc1cc(C(=O)OCC(=O)NCc2ccc(F)cc2)cc(NC(=O)c2cccs2)c1OC	20.6µM*	0.2%	-2.5%	?	-7.9	?
CCO[C@H]1OC(C(N)=O)=C[C@@H](C2CC2)[C@@H]1CCCO	·	0.0%	0.3%	9.7%	12.5	0.2%
O=C(NCc1ccco1)c1cnn2c1NC(c1ccccc1)CC2C(F)(F)F (configuration not stated)	?	-12.4%	-13.7%	18.4µM*	-10.5	-11.8%
CCN1CCN(c2c(S(=O)(=O)c3ccc(C)c(C)c3)cnc3ccc(F)cc23)CC1	-16.3%	-8.0%	-14.0%	?	-10.6	?
COc1ccc(CCNC(=O)CSc2ccccc2)cc1OC	6.3%	5.8%	6.5%	7.4%	-6.4	-13.8%
CC(=O)c1ccc[n+](CC(=O)c2ccc(F)cc2)c1	·	·	·	-7.7%	·	-1.3%
Cc1ccc(NC(=O)CN(C)S(=O)(=O)c2ccc3c(c2)n(C)c(=O)c(=O)n3C)cc1F	·	·	·	3.1%	·	-22.9%
CCN(CC(=O)NC(C)(C)C)C(=O)CCl	15.3%	4.9%	0.0%	20.6µM*	-54.9*	13µM*
COC(=O)c1[nH]c2ccc(C)cc2c1NC(=O)Nc1ccc(OC)cc1	24.2%	6.8%	2.4%	0.7%	16.9	-5.6%
CCCCCCSc1ccc(-c2nc3ccc(C)cn3c2NCc2ccccc2)cc1	?	1.2%	-2.5%	23.1µM*!	-109.9*!	16.4µM*!
C=CCn1c(SCC(=O)c2ccc(O)c(O)c2)nnc1-c1cccc(OC)c1	-9.9%	1.3%	-10.3%	14.6µM*	1.5	14.6µM*
COc1ccc(/C=N/NC(=S)Nc2ccccc2)cc1COc1ccc(F)cc1F	-14.9%	-2.2%	-17.1%	9.2%	24.7	-26.9%
